Source: PubChem BioAssay (NCI)
About 79,000 compounds went through this panel and 15% of them were active in at least one assay; those are over-represented in the sample as a whole. A number with no mark means an inactive call. The source made the active and inactive calls. No stated cut-off is given here; in the data, active means growth inhibition above about 70%; inactive means the rest.

Experiments:
[1] = NCI Yeast Anticancer Drug Screen. Data for the rad50 strain (AID 155);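 further: 0% = growth of vehicle-only cultures of the same strain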; conditions: S. cerevisiae rad50 strain growth inhibition, hits give high values
How it was run: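 Inhibition values express reduced yeast growth in compound-treated cultures relative to vehicle-treated controls.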

[2] = NCI Yeast Anticancer Drug Screen. Data for the mec2-1 strain (AID 157); conditions: S. cerevisiae mec2-1 strain, hits give high values
How it was run: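 Test agents were screened against the mec2-1 yeast strain, with defined DNA repair or cell cycle alteration. Growth was scored as inhibition against vehicle-only controls.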

[3] = NCI Yeast Anticancer Drug Screen. Data for the sgs1 mgt1 strain (AID 161);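 further: 0% = growth of cultures given vehicle only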; conditions: S. cerevisiae sgs1 mgt1 strain, hits give high values
How it was run: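 Inhibition of yeast growth, normalised to vehicle-treated controls, is reported for a strain bearing genetic alterations in DNA damage repair.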

[4] = NCI Yeast Anticancer Drug Screen. Data for the cln2 rad14 strain (AID 165);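 further: 0% = growth equal to vehicle treated cultures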; conditions: S. cerevisiae cln2 rad14 strain, hits give high values
How it was run: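 Growth of compound-exposed yeast (cln2 rad14 genotype) measured and expressed as inhibition relative to vehicle.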

[5] = NCI Yeast Anticancer Drug Screen. Data for the bub3 strain (AID 167); conditions: S. cerevisiae bub3 mutant strain, hits give high values
How it was run: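 Steps: expose the mutant yeast strain to compound; grow alongside vehicle-treated cultures; measure growth; express inhibition against the vehicle cultures.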

[6] = NCI Yeast Anticancer Drug Screen. Data for the mlh1 rad18 strain (AID 175); conditions: S. cerevisiae mlh1 rad18 strain growth inhibition, hits give high values
How it was run: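 In this whole-cell yeast screen, a strain with altered DNA damage repair is challenged with compound, and its growth is measured against matched vehicle-treated controls.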

[7] = at 5.0 µM (retest, dose inferred, filed as 0.5)
[8] = at 50.0 µM (retest, dose inferred, filed as 5.0)

Structure (SMILES) | growth inhibition [1, 7] | growth inhibition [1, 8] | growth inhibition ([1]; at 50.0 µM) | growth inhibition [2, 7] | growth inhibition [2, 8] | growth inhibition ([2]; at 50.0 µM) | growth inhibition [3, 7] | growth inhibition [3, 8] | growth inhibition ([3]; at 50.0 µM) | growth inhibition [4, 7] | growth inhibition [4, 8] | growth inhibition ([4]; at 50.0 µM) | growth inhibition [5, 7] | growth inhibition [5, 8] | growth inhibition ([5]; at 50.0 µM) | growth inhibition [6, 7] | growth inhibition [6, 8] | growth inhibition ([6]; at 50.0 µM)
CC(C)(C)OC(=O)CSC#N | 11% | 93% (active) | 67.3% | 16% | 95% (active) | 66.2% | 9% | 96% (active) | 90.5% (active) | 8% | 39% | 3.75% | 12% | 94% (active) | 69.2% | 15% | 92% (active) | 55.5%
CCCCCCCCN/N=C(/C)CCCCCO | -6% | 4% | -14.2% | 4% | 9% | -11.8% | 1% | 1% | -12.7% | -67% | -2% | 22.8% | 1% | -80% | 15.9% | -1% | -12% | -23.6%
O=C(c1ccc([N+](=O)[O-])cc1)C(Br)C(Br)c1ccnc2ccccc12 (configuration not stated) | 25% | 80% (active) | 98.2% (active) | 23% | 63% | 99.1% (active) | 21% | 91% (active) | 98.9% (active) | -1% | 69% | 96.7% (active) | 3% | 86% (active) | 98.8% (active) | 18% | 95% (active) | 98.8% (active)
O=C(Nc1ccc(/C=C/c2ccc(NC(=O)c3cc(S(=O)(=O)O)c4cccnc4c3O)cc2S(=O)(=O)O)c(S(=O)(=O)O)c1)c1cc(S(=O)(=O)O)c2cccnc2c1O | 19% | 97% (active) | 94.4% (active) | 26% | 97% (active) | 88.7% (active) | 34% | 97% (active) | 93.8% (active) | 9% | 95% (active) | 90.2% (active) | 13% | 98% (active) | 95.9% (active) | 41% | 97% (active) | 91.3% (active)
Cc1c(C)c(NC(=O)/C=C/C(=O)O)c(C)c(C)c1NC(=O)/C=C\C(=O)O | -14% | 14% | 61.7% | -6% | 37% | 88.8% (active) | -13% | 11% | 89.9% (active) | 7% | 11% | 42.2% | -4% | 35% | 86.3% (active) | -31% | 58% | 59.6%
CCc1ccc(CC(=O)O)c2ccc3c(C)ccc(C)c3c12 | 15% | 96% (active) | 98.9% (active) | 14% | 98% (active) | 95.8% (active) | 14% | 97% (active) | 98.6% (active) | 19% | 93% (active) | 95.8% (active) | 11% | 51% | 63.5% | 8% | 96% (active) | 94.4% (active)
Cc1cccc(NC(=O)Oc2ccc(Cl)c3cccnc23)c1 | 75% (active) | 99% (active) | 88.5% (active) | 57% | 99% (active) | 88.7% (active) | 97% (active) | 99% (active) | 91.8% (active) | 95% (active) | 99% (active) | 89.9% (active) | 82% (active) | 67% | 85.5% (active) | 72% (active) | 99% (active) | 88.8% (active)
N#CCc1nc(Cl)cc(Cl)n1 | 2% | 29% | 31.9% | 12% | 59% | 81.6% (active) | 2% | 24% | 19.8% | 4% | 12% | 9.7% | -4% | 2% | 5.05% | 3% | 27% | 15.9%
O=C(Cc1ccccc1)NC(C(=O)c1ccccc1)c1ccccc1 (configuration not stated) | 36% | 55% | 75.5% (active) | 21% | 40% | 31.1% | 36% | 47% | 72.2% (active) | 25% | 26% | 57% | 48% | 72% (active) | 83.2% (active) | 35% | 53% | 73.7% (active)
c1ccc(-c2nc3nc4ccccc4nc3nc2-c2ccccn2)nc1 | -8% | 84% (active) | 24.9% | 4% | 92% (active) | 0.9% | 8% | 87% (active) | 20.6% | -5% | 85% (active) | -19.1% | -4% | 98% (active) | 50.6% | 14% | 98% (active) | 22.8%
CCCNCCCC(C)Nc1cc(OC)cc2c(C)ccnc12 (configuration not stated) | 17% | 73% (active) | 66.4% | 8% | 48% | 55.2% | 20% | 78% (active) | 41.9% | 2% | 46% | 27.1% | -6% | 80% (active) | 53.7% | 11% | 86% (active) | 59.2%
O=C(NC1CCN(Cc2ccccc2)CC1)c1cccc(I)c1 | 49% | 68% | 51.7% | 39% | 64% | 58% | 57% | 73% (active) | 81% (active) | 84% (active) | 88% (active) | 82.2% (active) | 62% | 65% | 70% (active) | 73% (active) | 59% | 67.5%
O=C(O)c1c(-c2ccccc2)cc(-c2ccccc2)cc1-c1ccccc1 | 93% (active) | 98% (active) | 99.1% (active) | 90% (active) | 98% (active) | 99.2% (active) | 93% (active) | 99% (active) | 99.3% (active) | 90% (active) | 98% (active) | 97.8% (active) | 88% (active) | 95% (active) | 98.2% (active) | 92% (active) | 98% (active) | 98.9% (active)
Cc1ccc(S(=O)(=O)CC2(Br)Cc3ccccc3C2=O)cc1 (configuration not stated) | 79% (active) | 99% (active) | 97.3% (active) | 76% (active) | 99% (active) | 98.8% (active) | 86% (active) | 99% (active) | 99.1% (active) | 24% | 99% (active) | 98.2% (active) | 85% (active) | 99% (active) | 99% (active) | 75% (active) | 98% (active) | 98.5% (active)
COc1ccc2c(c1)[n+]([O-])c(S(=O)(=O)c1ccc(C)cc1)c(N)[n+]2[O-] | 4% | 80% (active) | 99.2% (active) | 18% | 80% (active) | 98.8% (active) | 35% | 96% (active) | 96% (active) | 16% | 66% | 99% (active) | 50% | 96% (active) | 99% (active) | 36% | 95% (active) | 99% (active)
S=C1NC2=C(COC/C2=C\c2ccccc2Cl)C(c2ccccc2Cl)N1 (configuration not stated) | 94% (active) | 94% (active) | 76.9% (active) | 47% | 96% (active) | 81.5% (active) | 55% | 97% (active) | 79.2% (active) | 53% | 96% (active) | 76.8% (active) | 58% | 96% (active) | 82% (active) | 92% (active) | 94% (active) | 81.3% (active)
Oc1[nH]c2ccccc2c1N=NC(=S)N1CCCC1 | 15% | 65% | 33.5% | 5% | 64% | 58.6% | 7% | 42% | 54.6% | 11% | 48% | 55% | 26% | 74% (active) | 61.6% | 13% | 68% | 57.8%
CCOC(=O)/C(=N/NS(=O)(=O)c1c(C)cc(C)cc1C)c1ccco1 | -2% | 13% | 64.6% | -2% | 25% | 45.5% | 2% | 41% | 50.4% | 0% | -4% | 38.3% | 1% | 29% | 79.8% (active) | 4% | 34% | 80.7% (active)
CC(=O)NC1CCCCC1CC1CCCCC1 (configuration not stated) | -146% | -23% | 19.2% | -48% | -44% | 20.1% | -63% | -32% | 35.8% | -57% | -52% | 79.2% (active) | -68% | -49% | 24% | -125% | -138% | 16.9%
